Data as given in the supplement of paper PMC9334596.
Several values for one entry are separate records, joined by “and”; a condition that tells them apart may be missing. Equal values may be shown once. Over roughly 5,300 compounds, “PER2::LUC luminescence relative to vehicle control” has its median near 0.96; the highest 2% begin near 1.3. The entries come from a sample that favours the highest values as a whole.

Tested on: mPer2Luc MEF
Experiment: PER2::LUC luminescence relative to vehicle control (fold of vehicle); higher = higher PER2::LUC reporter signal
Conditions: 10 µM
Outline: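 The reported values are PER2::LUC luminescence as fold of vehicle control in mouse embryonic fibroblasts carrying the mPer2Luc reporter. Cells were seeded at ~3000 per well in 384-well plates in DMEM with 10% FBS at 37 °C and 5% CO2, and compounds were added at 10 μM 48 h later. ONE-Glo luminescence was read 24 h and 30 h after treatment.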

SMILES | PER2::LUC luminescence (time after treatment 24 h) | PER2::LUC luminescence (time after treatment 30 h)
CCCC(=O)OCc1ccc(OC(=O)/C=C(C)/C=C/C=C(C)/C=C/C2=C(C)CCCC2(C)C)cc1 | 1.02 | 1.16
OCC1OC(n2cnc3c(NC4CCCCC4)ncnc32)C(O)C1O (configuration not stated) | 0.986 | 1.02
CCOC(=O)c1sc(NC(=O)[C@H](C(C)C)n2c(=O)[nH]c3ccccc3c2=O)nc1C | 1.02 | 0.987
CC1(C)CCC[C@](C)([C@H]2CC[C@]3(C)[C@@H]2[C@H](O)C[C@@H]2[C@@]4(C)CC[C@H](O)C(C)(C)[C@@H]4CC[C@]23C)O1 | 1.02 | 1.02
O=c1cc(-c2ccccc2)oc2cc(O)c(O)c(O)c12 | 1.13 | 1.1
C[C@@H]1O[C@@H](OC[C@H]2O[C@@H](Oc3cc(O)c4c(c3)O[C@H](c3ccc(O)cc3)CC4=O)[C@H](O)[C@@H](O)[C@@H]2O)[C@H](O)[C@H](O)[C@H]1O | 0.957 | 0.972
C#CCN(C)CCCOc1ccc(Cl)cc1Cl | 1.23 | 1.37
C[C@@H](NC(=O)c1cc(C(=O)N[C@@H](Cc2ccccc2)[C@H](O)CNC2CC2)cc(N(C)S(C)(=O)=O)c1)c1ccccc1 | 1.01 | 1.09
CC1(C)C2CCC1(C)C(O)C2 (configuration not stated) | 1.1 | 0.997
COc1ccc(/C=C/C(=O)c2cc(O)ccc2O)cc1 | 0.754 | 0.827
O=Nc1c(-c2c(O)[nH]c3cc(Br)ccc23)[nH]c2ccccc12 | 0.663 | 0.788
COc1ccc(-c2coc3cc(O)ccc3c2=O)cc1 | 1.77 | 1.97
Cc1cc2c(cc1Cl)N(C(=O)Nc1ccc(Oc3cccnc3C)nc1)CC2 | 0.924 | 1.03
O=c1cc(-c2ccc(O)cc2)oc2cc(O)cc(O)c12 | 0.595 | 0.545
CC[N+](CC)(CC(=O)Nc1c(C)cccc1C)Cc1ccccc1 | 0.988 | 0.901
CC1NC(=O)NC1=O (configuration not stated) | 0.946 | 0.877
CC(C)C1=CC2=CC[C@@H]3[C@](C)(CCC[C@@]3(C)C(=O)O)[C@H]2CC1 | 1.34 | 1.15
C[C@H](NCc1ccc(OCc2cccc(F)c2)cc1)C(N)=O | 1.22 and 1.67 | 1.5 and 1.51
COc1ccc(-c2cc(=O)c3c(OC)c(OC)c(OC)cc3o2)cc1OC | 0.736 | 0.843
COCCOC(=O)C1=C(C)NC(C)=C(C(=O)OC(C)C)C1c1cccc([N+](=O)[O-])c1 (configuration not stated) | 1.13 | 1.17
COc1cc(-c2ccc(=O)[nH]n2)ccc1OC(F)F | 0.97 | 0.924
COc1ccc(-c2coc3cc(O)ccc3c2=O)cc1S(=O)(=O)O | 1 | 0.898
OCCOCCN1CCN(C(c2ccccc2)c2ccccc2)CC1 | 0.939 | 0.9
COc1ccc2cc([C@H](C)C(=O)O)ccc2c1 | 0.987 and 1.09 and 0.7 | 0.972 and 0.822 and 0.852
COc1ccc(C[C@H]2c3cc(OC)c(OC)cc3CC[N+]2(C)C)cc1OC | 0.944 | 0.889
COc1ccc([C@@H](C)C(=O)c2ccc(O)cc2O)cc1 | 1.1 | 1.08

SMILES | PER2::LUC luminescence (time after treatment 24 h) | PER2::LUC luminescence (time after treatment 30 h)
O=C1/C(=C/c2cccs2)CCC/C1=C\c1cccs1 | 1.5 | 1.67
CC(C)CC[C@@H](O)[C@](C)(O)[C@H]1CC[C@@]2(O)C3=CC(=O)[C@]4(O)C[C@@H](O)[C@@H](O)C[C@]4(C)[C@H]3[C@H](O)C[C@]12C | 1.22 | 1.26
O=C(Nc1ncc([N+](=O)[O-])s1)c1ccccc1O | 1.45 | 1.73
Cn1nnc(-c2ccc(-c3ccc(N4C[C@H](CO)OC4=O)cc3F)cn2)n1 | 1.39 and 1.4 | 1.56 and 1.53
Nc1ncnc2c1ncn2[C@@H]1O[C@H](CO)C[C@@H]1O | 0.952 | 0.956
O=C1OC(C=Cc2ccccc2)=NC1=Cc1cccnc1 | 1.03 | 1.05
Nc1ccc(NC(=O)c2ccc(C(F)(F)F)cc2)nc1 | 1.01 | 0.976
N#Cc1nccc(Oc2cccc(-c3ccc(CN)cc3)c2)n1 | 0.994 | 1.14
CCNCCNC(=O)c1c(C)[nH]c(/C=C2\C(=O)Nc3ccc(F)cc32)c1C | 0.42 | 0.619
O=C(/C=C/c1ccc(O)c(O)c1)OCCc1ccccc1 | 0.173 | 0.361
COc1cc(-c2coc3cc(OC)c(OC)c(OC)c3c2=O)cc(OC)c1OC | 0.972 | 0.969
C[C@@](N)(C(=O)O)c1ccc(C(=O)O)cc1 | 1.01 | 0.938
CC(Cc1ccccc1)(NC(=O)CN)c1ccccc1 (racemic) | 0.964 | 1.04
CC(C)(C)c1ccc(-c2nc3ccccc3[nH]2)cc1 | 0.03 | 0.034
COc1cc(O)c(C(=O)/C=C/c2ccccc2)c(OC)c1 | 0.907 | 0.937
Cc1cccc(Oc2nc3c(C)cccn3c(=O)c2C=C(C#N)c2nc3ccccc3s2)c1 | 1 | 1.04
O=c1cc(-c2ccccc2O)oc2cc(O)ccc12 | 1.27 | 1.38
CC(Cc1ccccc1)Nc1ncnc2c1ncn2C1OC(CO)C(O)C1O (single isomer, unassigned; (-)) | 0.925 | 0.965
O=c1c(O)c(-c2ccccc2O)oc2cc(O)cc(O)c12 | 0.983 | 0.996
CSC[C@H]1O[C@@H](n2cnc3c(N)ncnc32)[C@H](O)[C@@H]1O | 0.938 | 0.773
CC(C)(C)c1ccc(/C=C/C(=O)Nc2ccc3c(c2)OCCO3)cc1 | 0.942 | 1.11
O=C(O)/C(=C\c1c(C(=O)O)[nH]c2cc(Cl)cc(Cl)c12)c1ccccc1 | 1.4 | 1.34
Nc1ccc(-c2ccc3ccccc3n2)cc1 | 1.74 | 1.29
c1ccc2[nH]c(-c3cscn3)nc2c1 | 1.41 | 1.35
O=C(/C=C/c1ccccc1)c1ccc(O[C@@H]2O[C@H](CO)[C@@H](O)[C@H](O)[C@H]2O)cc1O | 1.21 | 1.27
CC(=O)OCC(=O)[C@@]12OC3(CCCC3)O[C@@H]1C[C@H]1[C@@H]3CCC4=CC(=O)C=C[C@]4(C)[C@@]3(F)[C@@H](O)C[C@@]12C | 0.828 | 1.13

SMILES | PER2::LUC luminescence (time after treatment 24 h) | PER2::LUC luminescence (time after treatment 30 h)
O=C(O)[C@@]1(CCCCCCOc2ccc(Cl)cc2)CO1 | 0.936 | 1.01
O=C1NC(=O)/C(=C\c2ccc3nccnc3c2)S1 | 1.2 | 1.23
Cc1ccc(C(=O)Nc2ccc(S(=O)(=O)O)c3cc(S(=O)(=O)O)cc(S(=O)(=O)O)c23)cc1NC(=O)c1cccc(NC(=O)Nc2cccc(C(=O)Nc3cc(C(=O)Nc4ccc(S(=O)(=O)O)c5cc(S(=O)(=O)O)cc(S(=O)(=O)O)c45)ccc3C)c2)c1 | 0.964 and 0.875 | 0.981 and 0.97
CCCCOc1ccc(OCCCN2CCOCC2)cc1 | 1.12 | 1.18
CC1(C)CCC(C)(C)c2cc(NC(=O)c3ccc(C(=O)O)cc3)ccc21 | 1.77 | 1.63
CC(C(=O)O)c1ccc2c(c1)CC(=O)c1ccccc1S2 (configuration not stated) | 1.05 | 1.08
COc1ncnc(NS(=O)(=O)c2ccc(N)cc2)c1OC | 0.986 | 0.84
COc1cccc(NCC(O)Cn2c3ccc(Br)cc3c3cc(Br)ccc32)c1 (stereo in doubt) | 0.88 | 0.955
N=C(N)SCc1ccc(CSC(=N)N)s1 | 1.01 and 0.976 | 1.01 and 0.977
CCCCOc1ccc(C(=O)CCN2CCCCC2)cc1 | 0.957 | 1.41
COc1ccc(C(=O)c2ccccc2)c(O)c1 | 1.22 | 1.21
COc1cccc(-c2cc(=O)c3cc(OC)ccc3o2)c1 | 1.22 | 1.49
CCN1C[C@H](C)n2c(c(O)c3c(=O)n(Cc4ccc(F)c(Cl)c4)nc(C(=O)NC)c32)C1=O | 1.29 | 1.16
N#Cc1ccc(C(c2ccc(C#N)cc2)n2cncn2)cc1 | 0.794 | 1.11
COc1ccc2c(=O)c(CC(=O)O)coc2c1 | 0.908 | 0.978
O=c1cc(-c2ccccc2)oc2cccc(O)c12 | 1.25 | 1.42
C#CCN(Cc1cc2c(=O)[nH]c(C)nc2cc1Br)c1ccc(C(=O)NCc2cccnc2)cc1 | 0.902 | 0.731
Cc1cc(C)c(/C=C2\C(=O)Nc3ccc(Cl)cc32)[nH]1 | 1.06 | 1.02
Cc1occc1C(=O)n1ccnc1 | 0.986 | 0.971
Cc1o[nH]c(=O)c1CCC(N)C(=O)O (configuration not stated) | 0.959 | 0.829
CC(C)(Cc1nc(-c2ccc(O)cn2)no1)C(=O)NC1=C(C(=O)O)CCCC1 | 1.02 | 1.08
Nn1cc(Br)c(=O)[nH]c1=O | 0.972 | 0.954
N[C@@H](CCS(=O)O)C(=O)O | 0.964 | 0.944
O=C(NCc1nc2ccccc2c(=O)n1-c1ccc(F)cc1)Nc1ccc(Cl)c(C(F)(F)F)c1 | 1 | 0.929
CC1=C(/C=C/C(C)=C/C=C/C(C)=C/C(=O)Nc2ccc(O)cc2)C(C)(C)CCC1 | 0.452 and 1.09 | 0.603 and 1.06
CC1=CC(=O)CC(C)(C)C1(O)/C=C/C(C)=C\C(=O)O (racemic) | 1.01 | 1.02

SMILES | PER2::LUC luminescence (time after treatment 24 h) | PER2::LUC luminescence (time after treatment 30 h)
CN(C/C=C/c1ccccc1)Cc1cccc2ccccc12 | 0.5 | 0.535
O=C(NCc1cccs1)c1cc2nc(-c3ccco3)cc(C(F)(F)Cl)n2n1 | 1.03 | 1.11
CC(=O)Nc1ccc(OC(=O)c2ccccc2O)cc1 | 0.934 | 1.02
CCCC(C(=O)O)c1c(C)nc2ccc(Cl)cc2c1-c1ccccc1 (configuration not stated) | 1.02 | 0.957
CN(C)CC1CCC2=C(C1=O)C(c1ccc(Cl)c(Cl)c1)C1=C(CCC(CN(C)C)C1=O)O2 (configuration not stated) | 1.15 | 1.08
Cc1nnc(-c2sc(NC(=O)[C@H](C(C)C)n3c(=O)[nH]c4ccccc4c3=O)nc2C)o1 | 1.04 | 0.956
CC(C)c1ccc2oc3nc(N)c(C(=O)O)cc3c(=O)c2c1 | 1.07 | 1.49
O=C(O)c1ccc2c(c1)nc(Nc1cccc(Cl)c1)c1ccncc12 | 0.795 | 1.39
CNC(=O)c1cc(Oc2ccc(NC(=O)c3cccc(C(F)(F)F)c3)cc2)ccn1 | 1.15 | 1.14
COc1ccc2c(=O)c(-c3ccc(O)cc3)coc2c1 | 1.39 | 1.62
O=C(c1ccc(CN2CCOCC2)cc1)N1CCN(C2CC2)CC1 | 1.07 | 0.963
C[C@H]1COC2(CCN(c3nc(=O)c4cc(C(F)(F)F)cc([N+](=O)[O-])c4s3)CC2)O1 (racemic) | 1.32 | 1.39
COc1ccc(CNC(=O)Nc2ncc([N+](=O)[O-])s2)cc1 | 1.35 | 1.27
CC(C)CCCC(C)C1CCC2C3CCC4CC(O)CCC4(C)C3CCC12C (configuration not stated) | 0.978 | 0.951
CCCOc1ccc(C(=O)OCCN(CC)CC)cc1N | 1.03 | 0.962
CC(C)c1cc(-c2n[nH]c(=O)n2-c2ccc3c(ccn3C)c2)c(O)cc1O | 0.062 | 0.052
CN(NC(=O)CC(=O)NN(C)C(=S)c1ccccc1)C(=S)c1ccccc1 | 1.68 | 1.1
CC(N)(C(=O)O)c1ccc(C(=O)O)cc1 (racemic) | 0.971 | 0.694
CCOC(=O)C1=Cc2ccc(C(F)(F)C(F)(F)F)cc2N=C(N)C1 | 1.07 | 1.05
CC/C(=C(\c1ccccc1)c1ccc(OCCN(C)C)cc1)c1ccccc1 | 0.718 and 0.679 | 0.784 and 0.742
COc1ccc2[nH]c([S+]([O-])Cc3ncc(C)c(OC)c3C)nc2c1 (configuration not stated) | 0.886 | 1.08
O=C(Nc1ccc(C(=O)O)c(O)c1)c1ccccc1 | 1.03 | 1.13
CN1CCN(C2CCC(n3cc(-c4ccc(Oc5ccccc5)cc4)c4c(N)ncnc43)CC2)CC1 (configuration not stated) | 0.091 | 0.137
